Seven compounds from PubChem BioAssay can be followed below.

Unmarked numbers belong to inactive results. Calls of active or inactive are those of the source. No stated cut-off is given here; in the data, active means fold change permeability below about 0.7 or above about 1.3; inactive means in between.

The assay can be described thus: modulators of brain endothelial barrier permeability, primary screen, cell-based, FITC-avidin fluorescence, HTS (AID 1963498). Further: test concentration not given here. The following applies: actives lie on both sides.
On to `FC(F)(F)c1ccccc1-n1ccnc1`, for which the fold change permeability was 1.2.
As to `Nc1cc(Cl)c(NC2=NCCN2)c(Cl)c1`, the fold change permeability is 1.
To `CCCC(=O)NCCc1csc(-c2ccc(Cl)cc2)n1` belongs 1.5 (active); to `Oc1cc2c(cc1O)C(c1ccccc1)CNCC2` (configuration not stated), 0.7 (active); to `NCCCCCC(=O)O`, 1.1.
Turning to `CN1CCc2cc(Cl)c(O)cc2[C@@H](c2ccccc2)C1`, the fold change permeability is 0.9.
As to `O=C(Nc1ccccc1)c1cc([N+](=O)[O-])ccc1Cl`, the fold change permeability was 1.5 (active).
